Bioassay records (PubChem BioAssay)
Mdm2-MdmX inh = inhibitors of human Mdm2/MdmX interaction. SaOS-2 split-luciferase Mdm2/MdmX complementation, luminescence. inhibition, % at 8 µM. 330,000 tested, 3% active;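 active means inhibition of at least 50% at 8 µM in the primary screen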
KLF5 inh = suppresses KLF5 promoter-driven expression; DLD-1 KLF5 promoter-luciferase reporter, luminescence; inhibition, % at 5 µM; 290,000 tested, 0.23% active;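 active means inhibition above a per-plate limit of that plate's mean compound inhibition plus 3 SD, cut at about 60% in these data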;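 further: 0% = DMSO wells and 100% = LY294002 at 200 µM; higher means less KLF5 promoter-driven luciferase light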
697 NFkB inh = inhibitors of the PMA/ionomycin-induced NF-kB reporter in 697 B cells | 697 B-cell NF-kB luciferase reporter, 16 h | inhibition, % at 4 µM | 330,000 tested, 0.33% active | AID 435022; in the data active means inhibition above about 35%
Jurkat NFkB inh = lowers PMA/ionomycin-induced NF-kB signal in Jurkat cells | PMA/ionomycin-induced NF-kB luciferase reporter, luminescence | inhibition, % at 4 µM | 330,000 tested, 0.53% active; in the data active means inhibition above about 50%
aSyn UTR inh = 5' untranslated region of α-synuclein, MLPCN primary screen; alpha-synuclein 5'UTR reporter, inhibitor activity; inhibition, % (tested at 7.5 µM); 300,000 tested, 0.82% active; AID 1813; in the data active means inhibition above about 60%; inconclusive means no clear call, values can overlap the other calls;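 further: H4 neuroglioblastoma cells stably carrying SNCA 5'UTR luciferase fusion; 0% = DMSO wells and 100% = positive control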
Gli-Sufu block = blocks Gli-Sufu signaling in a luciferase reporter | Sufu-KO-LIGHT fibroblasts, Gli luciferase reporter luminescence | inhibition, % at 5 µM | 340,000 tested, 0.74% active | AID 588413;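 active means inhibition above about 55%, limit read from the data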;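 further: 0% = DMSO-treated cells and 100% = wells with medium but no cells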
Mdm2 MdmX conf = confirmation of human Mdm2/MdmX interaction inhibitors; shares compounds with Mdm2-MdmX inh; inhibition, % at 8 µM; Mdm2-MdmX binding, luminescent assay; 10,000 tested, 55% active; AID 489028; in the data active means inhibition above about 40%
FLuc counter = inhibits full-length luciferase, flagging false Mdm2/MdmX hits; shares compounds with Mdm2-MdmX inh; SaOS-2 full-length luciferase counterscreen, luminescence; inhibition, % at 8 µM; 6,200 tested, 77% active; AID 504607;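 active means mean inhibition at 8 µM reaching about 37%, which flags the compound as non-specific, limit read from the data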;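 further: p53-null SaOS-2 cells with luciferase driven by a doxycycline-inducible promoter; compound on cells about two nights before reading with doxycycline added after day one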
* hit, by the source's call; ? = inconclusive; . = not tested or not shown. The list is not random: actives were taken first. Their share in the collection is about 4.1%.

SMILES	Mdm2-MdmX inh	KLF5 inh	697 NFkB inh	Jurkat NFkB inh	aSyn UTR inh	Gli-Sufu block	Mdm2 MdmX conf	others
Cc1ccc(CN2CC(C(=O)Nc3ncc(C)s3)CC2=O)cc1 (stereo not given)	61*	.	-1	4	.	-35	59*	FLuc counter=66*
O=C(CC(=O)c1cc(Cl)ccc1O)c1ccccc1	40	-52	-138	-61	-99	-60	.
O=C(NCCN1CCN(Cc2ccc([N+](=O)[O-])cc2)CC1)C(=O)Nc1ccccc1	6	-36	0	-5	28	4	.
CC(=O)Nc1ccc(S(=O)(=O)Nc2cccc3cccnc23)cc1	18	4	4	7	-3	-4	.
Cc1ccnc(N/C=C(\C#N)c2nc(-c3cccc(Br)c3)cs2)c1	53*	-12	-6	3	-12	2	-5
CCOC(=O)C1=C(CCl)NC(=O)NC1c1ccc2c(c1)OCO2 (stereo not given)	59*	-29	13	8	-14	5	27
COc1ccc2c(c1)c(C(=O)N/N=C/c1ccc(Br)cc1)c(C)n2C	56*	24	-30	41	-116	-5	39	FLuc counter=54*
CCC(=O)N1CCN(c2ccc(NC(=O)c3ccc([N+](=O)[O-])o3)cc2)CC1	.	4	.	.	?	9	.
COc1cc(/C=C2\SC(=S)N(CCC(=O)N3CCN(C)CC3)C2=O)cc(OC)c1OC	26	5	9	1	-40	23	.
CCC(=O)OCC(=O)N=c1sccn1Cc1ccccc1Cl	2	-35	15	-7	4	-8	.
CCCCC(=O)Nc1c2c(nn1-c1cccc(C)c1C)CS(=O)(=O)C2	0	-15	-8	-11	-11	.	.
CN(C)CCN(C(=O)/C=C/c1cccs1)c1nc2ccc(F)cc2s1	59*	-36	-18	-8	-42	2	43*	FLuc counter=56*
Cn1c(=O)c2ncn(CC(=O)N/N=C/c3ccco3)c2n(C)c1=O	0	-3	5	-4	17	-13	.
C[C@H](CO)N1C[C@H](C)[C@H](CN(C)Cc2ccc(-c3ccccc3)cc2)Oc2ccc(NS(=O)(=O)c3ccccc3)cc2CC1=O	85*	.	5	16	.	8	9
Oc1c(Cl)cc(Cl)cc1/C=C/c1ccc2cccc(O)c2n1	48	-32	-18	3	-58	41	.
O=[N+]([O-])c1c(NCCCO)cc(Sc2nc3ccccc3s2)c2nonc12	99*	-3	13	-45	-3	-3	56*	FLuc counter=3
COc1ccc(NC(=O)c2nnn(CC(=O)Nc3ccc4c(c3)OCO4)c2N)c(OC)c1	52*	-18	-6	-25	-39	-10	-16
O=S(c1ccc2ccccc2c1)c1cnns1 (stereo not given)	57*	-22	-106	36	.	-25	28
Cn1cc([N+](=O)[O-])c(C(=O)Nc2nc(-c3ccc(Cl)cc3)cs2)n1	94*	2	4	7	63*	4	90*	FLuc counter=44*
CCC(=O)N1CCc2cc(OC)c(OC)cc2C1COc1ccc(C(=O)OC)cc1 (stereo not given)	-14	4	3	16	17	3	.
CCOC(=O)c1[nH]c(C)c(CC(C)C)c1C	4	-21	-13	-6	-32	-8	.
Cc1ccc(NC(=O)c2nc[nH]c2C(=O)NCCCCCCNC(=O)c2[nH]cnc2C(=O)Nc2ccc(C)cc2)cc1	70*	.	6	9	.	-2	11
CCOC(=O)c1sc(NC(=O)c2cccc(S(=O)(=O)N(CC)CC)c2)cc1C	10	-7	-37	-34	33	-1	.
CCN1C(=O)[C@H]2[C@@H](c3ccc(Cl)cc3)N3C(=O)CN(CC4CC4)C(=O)[C@@]3(Cc3ccccc3)[C@H]2C1=O	10	-13	7	-1	13	-10	.
